Assay results taken from PubChem BioAssay (NCATS).
Inconclusive results are not listed. The source made the active and inactive calls. Calls come from the whole dose curve; as a rule, active = well fitted cell-killing curve with a large enough effect; inconclusive = small, poorly fitted or top-dose-only effect; inactive = flat fitted curve, though single readings scatter.

Test: qHTS of pediatric cancer cell lines to identify multiple opportunities for drug repurposing: Primary screen for Rh18 cells (AID 1347102); note: nearly all actives have a fitted effect of over 65% in size
Details: Rh18 rhabdomyosarcoma viability, CellTiter-Glo luminescence, 48 h; series mostly up to 46 µM; activity change, negative = cytotoxic: at the top concentration
From the text: Drug repurposing or repositioning has been offered as a strategy for drug development in oncology programs. This approach has special potential for childhood cancers and other rare or orphan diseases, where the expected return on new drug development has been a disincentive to pharmaceuticals.
In this project we exploit the poly-pharmacology of drugs to discover new indications via phenotypic screening of a panel of 19 well-characterized cell lines derived from solid tumors seen in children and adolescents. The goal is to identify approved drugs with previously unrecognized anticancer properties that has the potential to reveal new mechanisms and biological processes involved in carcinogenesis or drug resistance. We employed a titration-based paradigm (quantitative high-throughput screening or qHTS), where all compounds were tested at multiple concentrations for their effect on cell viability. Concentration-response curves (CRCs) were derived directly from the primary screen, and both potency and efficacy values were used to identify compounds with robust bioactivity profiles. We screened the NIH Chemical Genomics Center (NCGC) Pharmaceutical Collection (NPC) and Mechanism Interrogation Plate (MIPE) small molecule collections of approved and investigational compounds against these cell lines; and measured metabolically active cells after 48 hours of compound treatment as a proxy for cell viability.
Assay Submitter: Nathalia J. Martinez, National Center for Advancing Translational Sciences, National Institutes of Health, Rockville, MD, USA; email: natalia.martinez@nih.gov
[1] Shen, M et al. Quantitative high-throughput phenotypic screening of pediatric cancer cell lines identifies multiple opportunities for drug repurposing. Oncotarget 2017 Dec 19;9(4):4758-4772. PMID 29435139.
The cells were obtained from University of North Carolina (UNC), Pediatric Preclinical Testing Program (PPT), and Coriell Institute (CI).
qHTS cell viability assay:
Cells were assayed in growth media at a density of 500-1,000 cells/well. Five microliters of cells were dispensed into 1,536-well, white, solid-bottom, TC-treated plates (Greiner Bio One) using a multidrop dispenser and incubated at 37 degrees C, 5% CO2, under a humidified atmosphere for 5 hours. Twenty-three nanoliters of compounds and controls (neutral control DMSO or positive control bortezomib at final concentration of 2.3 µM) were subsequently transferred by Kalypsys pintool. For primary screens, the MIPE collection was tested at 11-point dilutions (final concentrations range from 0.78 nM to 46 µM) and the NPC collection at 8-point dilutions (final concentrations range from 0.59 nM to 46 µM). Compounds tested in follow-up screens were assayed at 11-point dilutions. Cells were incubated for 48 hours, followed by addition of 3 µL of CellTiter-Glo (Promega). After a 15 min incubation at room temperature, samples were analyzed for luminescence intensity using a ViewLux High-throughput CCD imager equipped with clear filters.
% is set by controls: 0 for no effect and ±100 for the full control effect; potency is the fitted concentration of half-maximal effect.

SMILES	activity change, negative = cytotoxic	Potency
C[C@@H](Cc1cc2c(c(C(N)=O)c1)N(CCCO)CC2)NCCOc1ccccc1OCC(F)(F)F	-6.66% (inactive)	
CC(=O)OCC(=O)[C@@]12N=C(C)O[C@H]1C[C@H]1[C@@H]3CCC4=CC(=O)C=C[C@]4(C)[C@@H]3[C@@H](O)C[C@@]12C	10% (inactive)	
CC(=O)N[C@@H]1[C@H](O[C@@H]2c3ccc(c(Cl)c3)Oc3cc4cc(c3O[C@H]3O[C@H](CO)[C@@H](O)[C@H](O)[C@H]3NC(=O)CCCCCCCC(C)C)Oc3ccc(cc3Cl)C[C@H]3NC(=O)[C@H](N)c5ccc(O)c(c5)Oc5cc(O)cc(c5)[C@H](NC3=O)C(=O)N[C@H]4C(=O)N[C@H]3C(=O)N[C@@H]2C(=O)N[C@@H](C(=O)O)c2cc(O)cc(O[C@H]4O[C@H](CO)[C@@H](O)[C@H](O)[C@H]4O)c2-c2cc3ccc2O)O[C@H](CO)[C@@H](O)[C@@H]1O	-2.81% (inactive)	
C[C@@H]1C(=O)O[C@H]2CC34[C@H]5C[C@@H](C(C)(C)C)C36[C@H](OC(=O)[C@@H]6O)O[C@@]4(C(=O)O5)[C@]21O (stereo not given in full)	-13.5% (inactive)	
CC(=O)C1=C(O)C=C2Oc3c(C(C)=O)c(O)c(C)c(O)c3C2(C)C1=O (stereo not given)	-8.89% (inactive)	
C[C@H]1C[C@H]2[C@@H]3CCC4=CC(=O)C=C[C@]4(C)[C@@H]3C(=O)C[C@]2(C)[C@@]1(O)C(=O)CO	0.679% (inactive)	
CON=C(C(=O)N[C@@H]1C(=O)N2C(C(=O)O)=C(Cn3ccc(=N)n3CCO)CS[C@H]12)c1csc(N)n1	9.08% (inactive)	
c1ccc2c(Oc3nc(Nc4ccc(N5CCOCC5)cc4)c4ncn(C5CCCCC5)c4n3)cccc2c1	-1.36% (inactive)	
O=S(=O)(O)CCSSCCS(=O)(=O)O	16.8% (inactive)	
C[C@@H](Oc1ccc2[nH]nc(C=Cc3cnn(CCO)c3)c2c1)c1c(Cl)cncc1Cl		5.9 µM (active)
CC(Cc1ccc(O)c(O)c1)(NN)C(=O)O (stereo not given)	-10.5% (inactive)	
Cc1cnc(Nc2ccc(N3CCN(C)CC3)cc2)nc1Nc1cccc(S(=O)(=O)NC(C)(C)C)c1		3.32 µM (active)
C[C@@H]1[C@H](C)CC[C@]2(C(=O)O)CC[C@]3(C)C(=CC[C@@H]4[C@@]5(C)C[C@@H](O)[C@H](O)[C@@](C)(CO)[C@H]5CC[C@]43C)[C@@H]12	22.1% (inactive)	
FC(F)(F)c1ccc(Nc2nc3ccc(Oc4ccnc(-c5ncc(C(F)(F)F)[nH]5)c4)cc3[nH]2)cc1	3.15% (inactive)	
CC(=O)NC(CS)C(=O)O (stereo not given)	7.13% (inactive)	
CC(C)C[C@H](NC(=O)CNC(=O)c1cc(Cl)ccc1Cl)B1OC(=O)CC(CC(=O)O)(C(=O)O)O1 (stereo not given in full)		0.209 µM (active)
CC[C@H](CC[C@@H](C)[C@H]1CC[C@H]2[C@@H]3CC=C4C[C@@H](O)CC[C@]4(C)[C@@H]3CC[C@]12C)C(C)C	4.7% (inactive)	
c1cncc(CN2CCC(n3ncc4c(N5CCOCC5)nc(-c5ccc6[nH]ccc6c5)nc43)CC2)c1		5.9 µM (active)
O=C(Nc1cccc(Nc2ncc(Br)c(NCCc3cnc[nH]3)n2)c1)N1CCCC1		9.35 µM (active)
CCC(C(=O)O)C1CCC(C)C(C(C)C(O)C(C)C(=O)C(CC)C2OC3(C=CC(O)[C@@]4(CC[C@](C)(C5CC[C@@](O)(CC)C(C)O5)O4)O3)C(C)CC2C)O1 (stereo not given in full)		5.9 µM (active)

SMILES	activity change, negative = cytotoxic	Potency
OCCN1C[C@H](O)[C@@H](O)[C@H](O)[C@@H]1CO	11.5% (inactive)	
OCC(O)C(O)C(O)CO (stereo not given)	4.95% (inactive)	
CCCCCCCN(CC)CCCC(O)c1ccc(NS(C)(=O)=O)cc1 (stereo not given)	1.58% (inactive)	
C=C1CCC2[C@](C)(CO)C(O)CC[C@]2(C)C1CC=C1C(=O)OCC1O (stereo not given in full)	9.23% [at 92.7 µM] (inactive)	
COc1cccc2c1C(=O)c1c(O)c3c(c(O)c1C2=O)C[C@@](O)(C(=O)CO)C[C@H]3O[C@H]1C[C@H](N)[C@H](O)[C@H](C)O1		0.662 µM (active)
NC(=O)Nc1sc(-c2ccc(F)cc2)cc1C(N)=O		5.26 µM (active)
CC[C@@]1([C@@H]2O[C@@H]([C@H]3O[C@@](O)(CO)[C@H](C)C[C@H]3C)C[C@H]2C)CC[C@H]([C@]2(C)CC[C@]3(C[C@H](O)[C@@H](C)[C@@H]([C@@H](C)[C@@H](OC)[C@H](C)C(=O)O)O3)O2)O1	-28.6% [at 16.1 µM] (inactive)	
COc1ccc(C=Cc2cc(OC)c(OC)c(OC)c2)cc1NC(=O)[C@H](N)CO	-37.8% (inactive)	
NC(=NCCCCCCN=C(N)N=C(N)Nc1ccc(Cl)cc1)N=C(N)Nc1ccc(Cl)cc1		20.9 µM (active)
Cc1cnc(NC(=O)Nc2cc(Br)c(C)cc2OC[C@@H]2CNCCO2)cn1	7.78% (inactive)	
CCOC(=O)[C@@H](N)Cc1ccc(-c2cc(O[C@H](c3ccc(Cl)cc3-n3ccc(C)n3)C(F)(F)F)nc(N)n2)cc1		23.5 µM (active)
CC(=O)[C@]1(O)Cc2c(O)c3c(c(O)c2[C@@H](O[C@H]2C[C@H](N)[C@@H](O)[C@H](C)O2)C1)C(=O)c1ccccc1C3=O		4.69 µM (active)
CCCCC(=O)O[C@]1(C(=O)CO)[C@@H](C)C[C@H]2[C@@H]3CCC4=CC(=O)C=C[C@]4(C)[C@@]3(F)[C@@H](O)C[C@@]21C	3.45% (inactive)	
CCN(C(=O)c1c(O)c2c(Cl)cccc2n(C)c1=O)c1ccccc1	7.08% (inactive)	
COc1ccc(C(C)=O)c(O)c1	14.2% (inactive)	
CN1CCCN(C(=O)c2cccc(-c3ccc(C=C4C(=O)Nc5ccc(Cl)cc54)o3)c2)CC1		7.43 µM (active)
O=C(O)C(=O)Nc1cccc(C2=NN=N[N]2)c1	14.3% (inactive)	
COc1cc(OC)c(NC(=O)Nc2cc(C)on2)cc1Cl	8.42% (inactive)	
CC(=O)N[C@H]1[C@@H]([C@H](O)[C@H](O)CO)OC(C(=O)O)=C[C@@H]1N=C(N)N	10.8% (inactive)	
COc1cc([C@@H]2c3cc4c(cc3[C@H](O)[C@H]3COC(=O)[C@@H]23)OCO4)cc(OC)c1OC	-9.69% (inactive)	
